Screening results: PubChem, several laboratories
Most compounds without a hit are left out; they make up all but 3.4% or so of the library.
HSF1 inhib – HSF1 inhibitors in luciferase reporter cells, primary screen, cell-based, NIH3T3, luminescence; activity change, negative = inhibition, % at 7.5 µM (by protocol); NIH3T3-HGL HSE-luciferase, MG132-induced, luminescence 8 h; stronger effect = lower value; hit rate 0.77% among 300,000;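 active = more than half of replicate wells show activity change below -50%, luminescence cut by over half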;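 also: luciferase reports HSF-1 transcriptional activity via heat shock element; 0% = median of DMSO wells and -100% = zero luminescence signal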
PG9 binder – binders of HIV-1 gp120 antibody PG9, primary screen, biochemical, TR-FRET | inhibition, % at 6.7 µM | hit rate 0.43% among 360,000 | TR-FRET gp120-PG9 antibody binding; in the data active = inhibition above about 8.5%
SMARCA2 act – SMARCA2 (BRM) function activators, primary screen, cell-based, luminescence, high throughput; MG213 cells, MMTV-luciferase reporter, dexamethasone, overnight; activation, % at 9.1 µM; hit rate 1% among 370,000; in the data active = activation above about 7.8%;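 also: 0% = vehicle wells and 100% = reference activator wells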
HSP90 refold inh – HSP90 inhibitors, primary screen, cell lysate, luminescence | inhibition, % at 5.6 µM | Heat shock protein HSP 90 (rabbit reticulocyte lysate; luciferase refolding) | hit rate 0.91% among 290,000 | Rabbit reticulocyte lysate, luciferase refolding luminescence, 3 h;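 active = inhibition above the screen-wide mean plus 3 SD, computed separately per campaign, cut at about 16% in these data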;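 also: 0% = DMSO wells and 100% = 60 µM geldanamycin wells; inhibitors lower the luminescence because luciferase stays unfolded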
AI-2 QS modul – Vibrio harveyi AI-2 quorum sensing modulators, primary screen, JMH597 strain, luminescence/OD600 ratio. activity change, % at 7.5 µM. AID 2094, 2009. hit rate 0.4% among 300,000. Vibrio harveyi JMH597 AI-2 luminescence/OD600 ratio, 9 h; stronger effect = lower value; strain lacks LuxN and CqsS sensors; 0 = neutral-control median; in the data active = activity change below about -75%, passing the limit was not always enough;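 also: luminescence divided by OD600 gain over 9 h not by final OD600 alone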
GAA850 FXN act – FXN promoter activators, primary screen, cell-based, luciferase luminescence, HEK293 lucGAA850; HEK293 lucGAA850 FXN promoter luciferase reporter, 24 h; percent of 10 µM SAHA response; activation, % at 6 µM; hit rate 0.56% among 360,000; AID 540364, 2011;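 active = activation above the average of all compounds screened plus 3 SD, cutoff fixed separately per campaign, cut at about 7.5% in these data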;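 also: 0% = DMSO wells and 100% = 10 µM SAHA wells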
PG9 binder conf – binders of anti-gp120 antibody PG9, confirmation, biochemical, TR-FRET; TR-FRET PG9 antibody binding; shares compounds with PG9 binder; hit rate 90% among 1,500; inhibition, % at 6.7 µM; in the data active = inhibition above about 9%
PGV04 Ab binding – binders of control antibody PGV04, counter-screen for PG9 antibody binder project, biochemical, TR-FRET, distinct HIV envelope site | hit rate 95% among 1,500 | AID 651604, 2012 | inhibition, % at 6.7 µM | TR-FRET PGV04 antibody-gp120 binding | shares compounds with PG9 binder; in the data active = inhibition above about 9.5%
PG9 binder DR – small-molecule binders of antibody PG9, dose response, biochemical, TR-FRET, HIV-1 gp120 antibody; shares compounds with PG9 binder; TR-FRET PG9 antibody-gp120 binding inhibition; IC50, µM; 95 tested, under 10 active; in the data active = IC50 below about 10 µM
PGV04 DR counter – binders of control antibody PGV04, dose response, counter-screen for PG9 antibody binder project, biochemical, TR-FRET, distinct HIV envelope site. shares compounds with PG9 binder. TR-FRET binding to control antibody PGV04. IC50, µM. hit rate 20% among 95. AID 651937, 2012
PG126 DR counter – binders of control antibody PG126, dose response, counter-screen for PG9 antibody binder project, biochemical, TR-FRET, distinct HIV envelope site | shares compounds with PG9 binder | TR-FRET binding to antibody PG126, counterscreen | IC50, µM | hit rate 20% among 95 | AID 651939, 2012
Active calls of the source: *; . = no result shown. Rule as the data show it, unless noted: active = IC50 below about 9 µM; inactive = the rest.

SMILES	HSF1 inhib	PG9 binder	SMARCA2 act	HSP90 refold inh	AI-2 QS modul	GAA850 FXN act	PG9 binder conf	PGV04 Ab binding	others
CCOc1cccc2cc(C(=O)Nc3cc(C)on3)c(=O)oc12	-6.6	15.1*	-1.2	1.2	9.3	0.3	33.0*	36.7*
O=C(Cc1cccc2ccccc12)Nc1ccc(-c2cc3ccccc3oc2=O)cc1	-8.5	18.5*	-8.7	1.6	5.5	-16.5	34.9*	44.5*
Cc1nc(SCC(=O)NCCc2ccccc2)c2oc3ccccc3c2n1	-5.3	25.9*	0.6	7.7	8.0	-0.1	87.9*	73.9*	PG9 binder DR=3.42*;PGV04 DR counter=2.36*;PG126 DR counter=2.25*
O=C(c1cccc(Cl)c1)N1CCN(Cc2ccc3c(c2)OCO3)CC1	2.8	-0.6	-0.9	1.4	17.6	1.1	.	.
COc1ccc(/C=C/C(=O)Oc2cccc(/C=N/NC(=O)COc3c(C)cccc3C)c2)cc1	2.4	9.5*	1.9	-2.7	21.4	2.0	10.5*	15.7*
CC1OC2CC(=O)OC2C2=C1C(=O)c1c(O)cccc1C2=O (stereo not drawn)	.	15.1*	-7.9	.	.	-16.6	14.3*	17.2*
O=C(CCn1nnc2ccccc21)N1CCN(c2cccc(C(F)(F)F)c2)CC1	.	.	-7.4	.	.	.	.	.
CCOC(=O)CC[C@@H]1CC[C@]2(CCCN(Cc3nccs3)C2)O1	.	.	-3.9	.	.	.	.	.
Cc1ccc(-c2noc(-c3cccs3)n2)cc1	11.1	8.8*	2.7	4.3	3.6	6.3	26.1*	27.7*
COc1ccc2nc(SC)c(C#N)cc2c1	96.2	12.6*	-3.7	0.7	8.2	0.9	26.4*	58.4*
CCOC(=O)c1cnc2c(C)cccc2c1NCc1ccco1	12.4	-0.8	1.0	5.0	17.1	4.3	.	.
O=C(NNc1nc2c(F)cc(F)cc2s1)C1COc2ccccc2O1 (stereo not drawn)	-2.3	-0.7	-1.8	0.6	18.0	1.7	.	.
C[C@H]1CN(S(=O)(=O)C(C)(C)C)[C@@H](CCO)/C1=C\c1ccccc1	.	-0.7	-3.2	.	.	.	.	.
Cc1ccc(NC(=O)CSc2nc3sc(C)cc3c(=O)n2C)cc1	4.7	16.7*	-2.6	-2.1	21.1	2.2	15.8*	25.9*
O=C(Nc1cc(Cl)cc(Cl)c1)c1cnn2cccnc12	-2.6	0.9	1.2	0.3	2.4	-0.4	.	.
CC1CC(C)(C)Nc2ccc(OC(=O)c3ccco3)cc21 (stereo not drawn)	-10.3	0.1	-6.3	5.8	9.6	4.7	.	.
CCN(CC)c1ccc2cc(-c3nc4ccccc4n3C)c(=O)oc2c1	-15.4	10.1*	0.7	2.2	24.1	2.8	11.4*	17.2*
O=C(NCCc1ccccc1)C(=O)c1c[nH]c2ccccc12	9.4	0.7	3.0	-4.2	-39.0	5.8	.	.
